About 1,100 (44%) of roughly 2,500 compounds were called active. So high a share suggests a set chosen from earlier hits. The list shows a part of the results. A number with no mark means an inactive call.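 How the source made its calls: active means inhibition above 50% at 4 µM in the single-point screen; inactive means inhibition of 50% or less.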
Assay: blockers of TNF-a NF-kB luciferase induction – cell-based, HEK293T NF-kB-Luc, luminescence, selectivity assay for NOD1/NOD2 signaling inhibitor project, primary screen (AID 1852)
Conditions: TNF-a induced, 14 h, at 4 µM, hits give high values

Structure (SMILES)	inhibition
Cc1c(Cl)cccc1NC(=S)N=Nc1c(O)n(CN2CCOCC2)c2ccccc12	70.8% (active)
CCn1c(=O)c2c(cnn2C)c2ccccc21	81.7% (active)
CCN(CC(=O)Nc1ccc([N+](=O)[O-])cc1OC)c1ccccc1	-39%
CCOC(=O)c1c(NC(=O)CSc2ncn[nH]2)sc(C)c1C	37.2%
CNC(=S)N(CCc1c(C)[nH]c2ccc(Cl)cc12)Cc1cc(OC)c(OC)c(OC)c1	36.1%
Cc1[nH]n(-c2nc(-c3ccc(Cl)cc3)cs2)c(=O)c1N=Nc1ccc(O)cc1	48.4%
O=C(Cc1ccc(Cl)cc1Cl)Nc1ccncc1Cl	50% (active)
COCCn1c(C)cc(C(=O)CSc2nnc3ccccn23)c1C	17.3%
O=[N+]([O-])c1ccc(NC(=S)NCCc2ccc(Cl)cc2)cc1	87.9% (active)
Cc1nc(N2CCN(c3ccccn3)CC2)c2c(C)c(C(=O)N3CCN(c4ccccc4F)CC3)sc2n1	-27.6%
C/C(=N\NC(=O)C(C)Oc1ccc([N+](=O)[O-])cc1)c1ccccn1 (centres undefined)	103% (active)
Cc1ccc(Cl)cc1NC1=C/C(=N\S(=O)(=O)c2cccs2)c2ccccc2C1=O	102% (active)
C/C(=N\NC(=O)C(c1ccccc1)c1ccccc1)c1ccccn1	103% (active)
CCOC(=O)c1sc(NC(=O)CSc2n[nH]c(-c3ccncc3)n2)c(C#N)c1C	26.6%
O=C(NC(=S)N1CCN(Cc2ccc3c(c2)OCO3)CC1)c1cccc(Br)c1	76.1% (active)
CCN1/C(=C\c2ccc3cc(C)ccc3[n+]2CC)Sc2cc(C)c(C)cc21	65.4% (active)
COc1cccc(N=Nc2ccc3cccnc3c2O)c1	54.2% (active)
Cc1cc(-c2n[nH]c(=S)n2/N=C/C(Cl)=C/c2ccccc2)n[nH]1	-31.5%
O=C(NNC(=S)NC(=O)c1cccc([N+](=O)[O-])c1)c1ccc(Br)cc1	-11.7%
CC(C)(C)OC(=O)N1Cc2ccccc2C[C@H]1C(=O)NCC(=O)NC1CCCC1	11%
CN(C)c1ccc(C(=O)Nc2nnc(-c3ccc(Cl)cc3)o2)cc1	106% (active)
COc1ccccc1CN(Cc1nc2ccccc2c(=O)[nH]1)S(=O)(=O)c1ccc2ccccc2c1	92.1% (active)

Structure (SMILES)	inhibition
Oc1c(I)cc(I)c2cccnc12	89% (active)
CCN(CC)c1nc(N2CCOCC2)nc2ccccc12	2%
Cc1ccc(NS(=O)(=O)c2cc(NC(=O)c3ccc4c(c3)NC(=O)CS4)ccc2Cl)c(C)c1	-2.2%
CCn1c(SCc2nc3scc(-c4ccccc4)c3c(=O)[nH]2)nnc1-c1cccs1	1.6%
O=C(c1ccc(-c2ccccc2)cc1)N1CCN(c2ccccn2)CC1	18.3%
COC(=O)c1cccc(NS(=O)(=O)c2cccs2)c1C	7.7%
CCOC(=O)c1sc(N2C(=O)C(O)=C(C(=O)c3ccco3)C2c2cccc([N+](=O)[O-])c2)nc1C (centres undefined)	23.8%
Cc1ccc(N(Cc2cc(=O)[nH]c3ccccc23)C(=O)CCl)cc1	106% (active)
Cc1cc(C(=O)Nc2ccc(Cl)cc2)c(C)n1-c1ccccc1	56.3% (active)
N#CC(c1ccccc1)c1ccc2c(C(F)(F)F)cc(C(F)(F)F)nc2n1 (centres undefined)	20.4%
COc1cccc(NC(=O)Nc2cccc(C(=O)O)c2)c1	65.7% (active)
CC(C)c1ccc(-c2nnn(CCC(=O)O)n2)cc1	49.4%
O=C1/C(=C/c2ccc(O)c([N+](=O)[O-])c2)SC(=S)N1Cc1ccccc1	88.5% (active)
CC(=O)c1cccc(NS(=O)(=O)c2ccc(-c3cnc(C4CC4)o3)cc2)c1	66.3% (active)
O=C(NC(Nc1nc2ccc([N+](=O)[O-])cc2s1)(C(F)(F)F)C(F)(F)F)c1ccccc1Cl	85% (active)
O=C(CCN1C(=O)c2ccc([N+](=O)[O-])cc2C1=O)Nc1ccc(O)cc1C(=O)O	-3.9%
COc1ccc(Cl)cc1NC(=O)CSc1nnc(Cc2cccn2C)n1-c1ccc(F)cc1	35.1%
O=C(/C=C/c1ccco1)NCC1COc2ccccc2O1 (centres undefined)	-14.9%
Cc1ccc(-c2c3c(nc4sc(C(N)=O)c(N)c24)CCC3)cc1	82.9% (active)
Cc1ccc(C(=O)Nc2sc3c(c2C(=O)O)CCCC3)o1	-42.9%
COc1cc(OC)c(OC)cc1/C=C1\CCC/C(=C\c2cc(OC)c(OC)cc2OC)C1=O	41.8%
O=C(/C(=C/c1ccc(Cl)cc1)c1nc2ccccc2[nH]1)c1cccs1	106% (active)
